The text below walks through data of PubChem BioAssay (NCATS).

Where “and” joins values, the source holds several entries; their conditions need not be identical. Identical values can stand only once. Results filed as inconclusive are left out. Unmarked numbers belong to inactive results. Calls of active or inactive are those of the source. Calls come from the whole dose curve; as a rule, active = well fitted curve in the direction sought with a large enough effect; inconclusive = small, poorly fitted or top-dose-only effect, or another doubt; inactive = no such curve, though single readings can be large; an effect the other way counts as inactive or inconclusive.

Experiment [1] has as its target Cellular tumor antigen p53 (Homo sapiens) (UniProt P04637). Put plainly: Primary qHTS for small molecule compounds that upregulate eGFP-tagged delta133p53alpha (in N-terminal) cells. (AID 2060322).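 For activation: series mostly up to about 56 µM; 0% = DMSO vehicle and 100% = reference activator.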 Note: nearly all actives have a fitted effect of over 75% in size. Note: potency is the fitted concentration of half-maximal effect. The following applies: NCI-H358 eGFP-delta133p53alpha fluorescence, 24 h; activation: active compounds read high. In short, it runs like this:
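NCI-H358 cells pre-induced 24 h with 10 ng/ml doxycycline to express N-terminal eGFP-delta133p53alpha, then dosed 24 h at 37C without doxycycline; fixed, Hoechst-stained, GFP intensity by laser scanning cytometry, normalized to DMSO (0%) and 57.5 uM 5-azacytidine (100%).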
(qHTS replaces the single test concentration by a dilution series.)

Experiment [2] has as its target Aldehyde dehydrogenase, mitochondrial (Homo sapiens) (UniProt P05091). Put plainly: qHTS for Inhibitors of the Aldehyde Dehydrogenase Family (ALDH2) Primary screen (AID 2061308).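 Note: plate controls were vehicle for no effect and reference inhibitor for full effect; nearly all actives have a fitted effect of over 55% in size.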
The target of experiment [3] is Retinaldehyde dehydrogenase 3 (Homo sapiens) (UniProt P47895). Put plainly: qHTS for Inhibitors of the Aldehyde Dehydrogenase Family (ALDH1A3) Primary screen (AID 2061315).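 Note: plate controls were DMSO vehicle for no effect and reference inhibitor for full effect.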
Experiment [4] in a line: BET inhibitor-based combinations targeting novel dependencies in MECOM-rearranged (r) AML: SET-2 cell line (AID 2202231).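 For viability: plate controls were DMSO treated cells for no effect and wells without cells for full effect.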 Note: nearly all actives have a fitted effect of over 35% in size. Note: potency is the fitted concentration of half-maximal effect. Conditions: SET-2 AML cells viability, CellTiter-Glo luminescence, 48 h; viability: active compounds read low, concentration not given here. A digest of the protocol:
(§1)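 Luminescent ATP readout (CellTiter-Glo) after 48 hr drug exposure gives viability. Curves span 11 concentrations and are normalized to DMSO and empty wells. Activity is reported as area under the curve and its Z-transform within each cell line.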
In general terms: ATP-based viability assays read luminescence as a measure of living cells.

Experiment [5] is described as follows: BET inhibitor-based combinations targeting novel dependencies in MECOM-rearranged (r) AML: OCI-AML3 cell line (AID 2202232). Note: nearly all actives have a fitted effect of over 35% in size. Note: potency is the fitted concentration of half-maximal effect. Conditions: Potency: OCI-AML3 viability. In short, it runs like this:
as §1

A short description of experiment [6]: BET inhibitor-based combinations targeting novel dependencies in MECOM-rearranged (r) AML: MV-4-11 cell line (AID 2202233). Note: nearly all actives have a fitted effect of over 45% in size. Note: potency is the fitted concentration of half-maximal effect. In short, it runs like this: (§2)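 Luminescent ATP readout (CellTiter-Glo, 15 min at room temperature) after 48 hr drug exposure gave viability. Dose-response curves, normalized to DMSO and empty-well controls, were summarized as area under the curve and its mean-centred Z-score.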

The nature of experiment [7]: BET inhibitor-based combinations targeting novel dependencies in MECOM-rearranged (r) AML: HNT-34 cell line (AID 2202234). Note: nearly all actives have a fitted effect of over 35% in size. Note: potency is the fitted concentration of half-maximal effect. In short, it runs like this:
as §2

The nature of experiment [8]: BET inhibitor-based combinations targeting novel dependencies in MECOM-rearranged (r) AML: UCSD-AML1 cell line (AID 2202235). Note: nearly all actives have a fitted effect of over 40% in size. Note: potency is the fitted concentration of half-maximal effect. In short, it runs like this: as §2
Experiment [9] in a line: BET inhibitor-based combinations targeting novel dependencies in MECOM-rearranged (r) AML: AML-191 cell line (AID 2202236; note: nearly all actives have a fitted effect of over 35% in size; note: potency is the fitted concentration of half-maximal effect). In short, it runs like this:
as §1

Experiment [10] is described as follows: BET inhibitor-based combinations targeting novel dependencies in MECOM-rearranged (r) AML: AML-194 cell line (AID 2202237; note: nearly all actives have a fitted effect of over 40% in size; note: potency is the fitted concentration of half-maximal effect). In short, it runs like this:
as §1

Cellular tumor antigen p53 (Homo sapiens), sequence (P04637 whole entry, looked up): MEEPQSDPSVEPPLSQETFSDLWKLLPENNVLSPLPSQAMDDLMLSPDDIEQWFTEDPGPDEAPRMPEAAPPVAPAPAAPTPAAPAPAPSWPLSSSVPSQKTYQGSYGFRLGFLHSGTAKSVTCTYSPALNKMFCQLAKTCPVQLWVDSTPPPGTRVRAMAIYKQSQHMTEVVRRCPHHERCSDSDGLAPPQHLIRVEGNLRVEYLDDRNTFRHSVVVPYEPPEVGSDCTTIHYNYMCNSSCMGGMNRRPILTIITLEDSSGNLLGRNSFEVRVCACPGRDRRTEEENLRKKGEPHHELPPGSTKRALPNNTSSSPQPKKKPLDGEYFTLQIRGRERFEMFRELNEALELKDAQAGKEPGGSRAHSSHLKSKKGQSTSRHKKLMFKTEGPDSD

As to `Nc1cc(C(F)(F)F)c(-c2cc(N3CCOCC3)nc(N3CCOCC3)n2)cn1`, the Potency in [1] was 1.69 µM (active); in [4] it was 4.17 µM (active); in experiment [5], 1.86 µM (active); in [6], 2.35 µM (active); in experiment [7] it was 1.66 µM (active); in experiment [8], 1.18 µM (active). For the same molecule, the figures for the Potency in [9] and in [10] were 2.09 µM (active) and 1.86 µM (active), respectively. The Potency result in experiment [2] and in experiment [3] was “inactive” in each case.

On to `CCc1ccc(C(=O)Nc2cc(CN3CCN(C)CC3)cc(C(F)(F)F)c2)cc1C#Cc1cnc2ccnn2c1`, for which the Potency in [1] is 19 µM (active); in experiment [4] it was 14.8 µM (active); in experiment [5] it was 10.5 µM (active); in experiment [6] it was 7.42 µM (active); in experiment [7], 1.86 µM (active); in [8], 9.34 µM (active). In addition, the Potency in [9] and in [10] was 5.9 µM (active) in each case. The Potency entry in [2] and in experiment [3] was “inactive” each time.

What is called viability is a read-out of living cells in per cent, often relative to untreated cells. For the molecule `Cc1cn2cc(C(=O)N(C)CCO)cc(N[C@@H]3CCOc4cccc(C)c43)c2n1`, the activation in [1] was -18% and -4.46%. The Potency entry in experiment [2], in experiment [3], in experiment [5], in experiment [6], in experiment [7] and in [8] was “inactive” each time. Besides, the Potency result in experiment [9] and in experiment [10] was “inactive” in each case. Further, the viability in [4] is 112%.

Consider `COc1cc2c(Nc3ccc(NC(=O)c4ccccc4)cc3)ncnc2cc1OCCCN1CCOCC1`, for which, in experiment [1], the activation was 32.6%. Further, the Potency entry in experiment [2], in [3] and in experiment [8] was “inactive” in each case. In addition, the Potency in experiment [4] was 26.3 µM (active); in experiment [5], 18.6 µM (active); in experiment [6], 1.66 µM (active); in experiment [7], 1.32 µM (active); in experiment [9], 20.9 µM (active); in [10], 23.5 µM (active).

Turning to `CCCCC(F)(F)[C@@]1(O)CC[C@H]2[C@H](CC(=O)[C@@H]2CCCCCCC(=O)O)O1`, the activation in experiment [1] was -19.7%. Moreover, the Potency result in experiment [2], in [3], in [5], in experiment [7], in experiment [8] and in experiment [9] was “inactive” in each case. Besides, in experiment [10], the Potency entry is “inactive”. Besides, in experiment [4], the viability is 108%. In addition, in [6], the Potency is 0.235 µM (active).

`COc1cc2c(Oc3ccc(NC(=O)C4(C(=O)Nc5ccc(F)cc5)CC4)cc3F)ccnc2cc1OCCCN1CCOCC1`: the Potency in experiment [1] was 7.57 µM (active); in [4], 23.5 µM (active); in experiment [5], 11.8 µM (active); in experiment [6], 0.0074 µM (active); in experiment [7], 0.833 µM (active); in experiment [8], 0.833 µM (active). For the same molecule, the Potency was 0.662 µM (active) in [9] and 0.59 µM (active) in [10]. Further, the Potency result in [2] and in experiment [3] was “inactive” throughout.

For the molecule `CN1CCN(c2ccc(C(=O)Nc3n[nH]c4ccc(Cc5cc(F)cc(F)c5)cc34)c(NC3CCOCC3)c2)CC1`, the Potency was 30.1 µM (active) and 216 nM (active) in experiment [1]; 16.6 µM (active) in [4]; 11.8 µM (active) in experiment [5]; 0.468 µM (active) in experiment [6]; 5.9 µM (active) in [7]; 3.32 µM (active) in experiment [8]. In addition, the values for the Potency in experiment [9] and in experiment [10] were 5.25 µM (active) and 1.48 µM (active), respectively. Further, the Potency result in experiment [2] and in [3] was “inactive” each time.

`O=C(O)CCCCCC(=O)NN=C1CCCC1`: the activation in experiment [1] is -11%. For the same molecule, the Potency result in experiment [2], in experiment [3], in experiment [5], in experiment [6], in [7] and in [8] was “inactive” each time. The Potency result in experiment [9] and in experiment [10] was “inactive” each time. Also, the viability in experiment [4] was 108%.

As to `COc1cc2c(Nc3ccc(Cl)c(Cl)c3F)ncnc2cc1OCC1C[C@@H]2CN(C)C[C@@H]2C1` (some centres undefined), the Potency in [1] was 13.5 µM (active) and 19.3 µM (active); in [4] it was 23.5 µM (active) and 20.9 µM (active); in experiment [5], 18.6 µM (active) and 13.2 µM (active); in experiment [6], 5.9 µM (active) and 5.25 µM (active); in [7] it was 1.05 µM (active) and 1.18 µM (active); in experiment [8] it was 9.34 µM (active). Besides, the Potency in [9] is 14.8 µM (active) and 10.5 µM (active); in experiment [10], 13.2 µM (active) and 10.5 µM (active). The Potency result in experiment [2] and in experiment [3] was “inactive” each time.

`CC(C)CC(=O)Nc1n[nH]c2c1CN(C(=O)C1CCN(C)CC1)C2(C)C`: the Potency in [1] was 6.11 µM (active) and 4.78 µM (active); in experiment [4], 10.5 µM (active); in [5] it was 1.32 µM (active); in experiment [6] it was 0.372 µM (active); in [7], 2.35 µM (active); in experiment [8], 2.35 µM (active). Further, the Potency in [9] and in [10] was 5.9 µM (active) each time. The Potency entry in experiment [2] and in experiment [3] was “inactive” in each case.

On to `CC(=O)Nc1nc(C)c(-c2ccc(Cl)c(S(=O)(=O)NCCO)c2)s1`, for which the activation in [1] was 12.7% and -14.3%. Besides, the Potency entry in experiment [2] and in experiment [3] was “inactive” throughout. The Potency in experiment [4] is 14.8 µM (active); in experiment [5], 8.33 µM (active); in [6], 3.72 µM (active); in experiment [7], 5.25 µM (active); in [9], 5.25 µM (active); in experiment [10], 4.17 µM (active).
